PubChem BioAssay AID1159580 (chemical genetic matrix, 2015)
About 2,000 (36%) of roughly 5,500 compounds were called active. Roughly 18% stayed inconclusive and do not appear here. No stated cut-off is given here; in the data, active means normalized growth mostly below about 0.91 (no sharp cut-off); inconclusive means no clear call, values can overlap the other calls; inactive means mostly above about 0.92. The list shows a part of the results.

Assay: chemical genetic growth profiling, strain panel (AID 1159580);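 further: tested at 20 µM; growth read once vehicle control cultures reached saturation at 30 °C; 1 = growth at the plate median or of vehicle wells; lower values mean less growth of the strain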
Conditions: S. cerevisiae deletion strains, growth OD

Measured: normalized growth

O=C(O)CCCc1ccccc1
active: locus YJR066W, strain TOR1, active compounds read low 0.795 | locus YKL068W, active compounds read low 0.917 | locus YKL085W, strain MDH1 (second series), active compounds read low 0.93 | locus YKL085W, strain MDH1, active compounds read low 0.93 | locus YLR113W, strain HOG1, active compounds read low 0.687 | locus YNL183C, strain NPR1, active compounds read low 0.772 | locus YOR231W, strain MKK1, active compounds read low 0.778 | locus YPL256C, strain CLN2, active compounds read low 0.72 | locus YPR141C, strain kar3, active compounds read low 0.896
inactive: locus YJR043C, strain POL32, active compounds read low 0.98 | locus YJR075W, strain HOC1, active compounds read low 1.01 | locus YKL009W, strain mrt4, active compounds read low 1 | locus YKL160W, strain elf1, active compounds read low 0.969 | locus YKR001C, strain vps1, active compounds read low 0.951 | locus YKR026C, strain gcn3, active compounds read low 0.98 | locus YKR091W, strain srl3, active compounds read low 0.98 | locus YLL001W, strain dnm1, active compounds read low 0.995 | locus YLL026W, active compounds read low 0.985 | locus YLL041C, strain sdh2, active compounds read low 0.989 | locus YLR027C, strain aat2, active compounds read low 0.984 | locus YLR039C, strain RIC1, active compounds read low 1.01 | locus YLR058C, strain SHM2, active compounds read low 1 | locus YLR102C, strain apc9, active compounds read low 0.994 | locus YLR221C, strain rsa3, active compounds read low 0.955 | locus YLR258W, strain gsy2, active compounds read low 0.98 | locus YLR262C, strain YPT6 (second series), active compounds read low 0.968 | locus YLR262C, strain YPT6, active compounds read low 1.01 | locus YLR268W, strain sec22, active compounds read low 0.985 | locus YLR320W, strain mms22, active compounds read low 0.992 | locus YLR330W, strain CHS5, active compounds read low 0.998 | locus YLR342W, strain FKS1 (second series), active compounds read low 1.05 | locus YLR342W, strain FKS1, active compounds read low 1.01 | locus YLR357W, strain rsc2, active compounds read low 1 | locus YLR370C, strain arc18, active compounds read low 0.977 | locus YLR371W, strain rom2, active compounds read low 0.99 | locus YLR384C, strain iki3, active compounds read low 0.989 | locus YLR418C, strain cdc73, active compounds read low 1.02 | locus YML016C, strain PPZ1, active compounds read low 1.01 | locus YML032C, strain rad52, active compounds read low 0.982 | locus YML120C, strain ndi1, active compounds read low 1 | locus YML124C, strain tub3, active compounds read low 0.986 | locus YMR058W, strain fet3, active compounds read low 0.989 | locus YMR078C, strain ctf18, active compounds read low 0.992 | locus YMR125W, strain sto1, active compounds read low 0.999 | locus YMR129W, active compounds read low 0.978 | locus YMR205C, strain PFK2, active compounds read low 0.972 | locus YMR223W, strain ubp8, active compounds read low 1.02 | locus YMR231W, strain pep5, active compounds read low 0.985 | locus YMR307W, strain GAS1, active compounds read low 1.1 | locus YNL067W, strain RPL9B, active compounds read low 0.981 | locus YNL071W, strain lat1, active compounds read low 0.992 | locus YNL209W, strain ssb2, active compounds read low 1.01 | locus YNL233W, strain BNI4, active compounds read low 1 | locus YNL248C, strain rpa49, active compounds read low 0.907 | locus YNL250W, strain rad50, active compounds read low 0.925 | locus YNL271C, strain bni1, active compounds read low 0.943 | locus YNL298W, strain CLA4, active compounds read low 0.955 | locus YNL307C, strain MCK1, active compounds read low 0.992 | locus YNL322C, strain KRE1 (second series), active compounds read low 0.954 | locus YNR049C, strain mso1, active compounds read low 0.975 | locus YNR052C, strain pop2, active compounds read low 0.986 | locus YOL012C, strain htz1 1.62 | locus YOL147C, strain pex11, active compounds read low 0.987 | locus YOR001W, strain rrp6, active compounds read low 0.962 | locus YOR061W, strain CKA2, active compounds read low 1 | locus YOR069W, strain VPS5, active compounds read low 1 | locus YOR070C, strain gyp1, active compounds read low 0.988 | locus YOR080W, strain dia2, active compounds read low 0.994 | locus YOR083W, strain WHI5, active compounds read low 0.975 | locus YOR106W, strain vam3, active compounds read low 0.988 | locus YOR136W, strain idh2, active compounds read low 0.976 | locus YOR144C, strain elg1, active compounds read low 0.996 | locus YOR184W, strain ser1, active compounds read low 0.988 | locus YOR265W, strain rbl2, active compounds read low 0.989 | locus YOR270C, strain vph1, active compounds read low 0.991 | locus YOR290C, strain snf2, active compounds read low 0.962 | locus YOR316C, strain cot1, active compounds read low 0.998 | locus YPL051W, strain arl3, active compounds read low 0.988 | locus YPL055C, strain LGE1, active compounds read low 0.963 | locus YPL078C, strain atp4, active compounds read low 0.985 | locus YPL106C, strain sse1, active compounds read low 0.969 | locus YPL240C, strain hsp82, active compounds read low 0.988 | locus YPL241C, strain CIN2, active compounds read low 1.01 | locus YPR119W, strain clb2, active compounds read low 0.995 | locus YPR163C, strain tif3, active compounds read low 0.983 | locus YPR167C, strain met16, active compounds read low 0.99 | strain wtn01, active compounds read low 0.995
